Measurements taken from PubChem BioAssay (NCI).
The panel holds about 79,000 compounds, 15% with a hit somewhere; the sample as a whole holds those more often. The source made the active and inactive calls. Rule as the data show it: active = growth inhibition above about 70%; inactive = the rest.

Experiment: NCI Yeast Anticancer Drug Screen. Data for the mec2-1 strain (AID 157)
Conditions: S. cerevisiae mec2-1 strain, at 50.0 µM, hits give high values
How it was run: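 Each compound was tested on mec2-1 yeast, a strain altered in DNA damage repair or cell cycle control. Growth inhibition is reported relative to vehicle.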
In the case of `COc1ccc2c(ccc[n+]2C)c1`, the growth inhibition is reported as 30.9% (inactive). With `NC(=O)c1cc2c3ccccc3ccn2c1-c1ccccc1` the growth inhibition was 27.2% (inactive). With `O=C(CC(CC(=O)c1ccccc1)c1ccccn1)c1ccccc1` the growth inhibition was -20.2% (inactive). With `Cn1c(=O)[nH]c2ccccc2c1=O` the growth inhibition was 4.5% (inactive). For `C=COC(=O)C(C)(C)C`, the growth inhibition was -13.8% (inactive). For `CN1CCN(C(=S)S)CC1`, the growth inhibition was -2.5% (inactive). For `CC(=O)c1cccs1`, the growth inhibition was -0.05% (inactive). In the case of `C/C(=N\Nc1ccc([N+](=O)[O-])cc1[N+](=O)[O-])c1ccc(Br)cc1`, the growth inhibition is reported as -2.2% (inactive). With `CCC12OC(COc3ccccc3)CN1CCN2c1ccccc1` (centres undefined) the growth inhibition was -6.15% (inactive). With `CC1(C)OC(=O)CC1=O` the growth inhibition was -2.45% (inactive). For `CCOC(=O)c1ccc(NC(=O)Nc2nccs2)cc1`, the growth inhibition was -10.8% (inactive). With `NC(=O)N1CCOCC1` the growth inhibition was -7.9% (inactive). In the case of `C[n+]1c(/C=C\C=C\N2CCCCC2)sc2ccccc21`, the growth inhibition is reported as 14.6% (inactive). In the case of `NC(CCl)=NCC12CC3CC(CC(C3)C1)C2`, the growth inhibition is reported as 25.9% (inactive). In the case of `C=C(OC(C)=O)c1ccccc1`, the growth inhibition is reported as -12.4% (inactive). With `CCC(=O)C1C(=O)c2ccccc2C1=O` the growth inhibition was -12.6% (inactive). With `COc1ccc(/C=N/NC(=O)COCC(=O)N/N=C/c2ccc(OC)cc2)cc1` the growth inhibition was -47.7% (inactive). With `CC(c1ccccc1)N(C)C` (centres undefined) the growth inhibition was -1.8% (inactive). For `NC(=S)c1c(N)n(C2OC(CO)C(O)C2O)c2ncnc(N)c12` (centres undefined), the growth inhibition was -9.7% (inactive). For `C1CCc2onc(-c3noc4c3CCCCC4)c2CC1`, the growth inhibition was -15.8% (inactive). With `COC(=O)c1ccccc1C(=O)c1c(C)cc(C)cc1C` the growth inhibition was 28.2% (inactive). For `CN1C(=O)NC(c2ccc(Cl)cc2)(c2ccc(Cl)cc2)C1=O`, the growth inhibition was 11.1% (inactive). In the case of `CCCOCc1cn[nH]n1`, the growth inhibition is reported as 5.25% (inactive). With `NS(=O)(=O)c1cc(=O)[nH]c(=O)[nH]1` the growth inhibition was -10.8% (inactive). For `O=C(O)C1CSC(c2ccccc2)N1` (centres undefined), the growth inhibition was -12.8% (inactive). For `C=CCC(OC(C)=O)c1ccc(OC)c(OC)c1` (centres undefined), the growth inhibition was 1.35% (inactive). For `COc1cc(N)c2ncccc2c1Cl`, the growth inhibition was 3.55% (inactive). With `CC(=O)Oc1c(Cl)cccc1-c1ccccc1` the growth inhibition was 10.9% (inactive). For `CC(C)C(C)(C)C(=O)C(C)(C)C(C)(C)C`, the growth inhibition was -2.65% (inactive). In the case of `c1ccc2c(NCCCN3CCN(CCCNc4c5ccccc5nc5ccccc45)CC3)c3ccccc3nc2c1`, the growth inhibition is reported as 4.6% (inactive). For `O=S(=O)(O)c1ccc(O)c(C2CCCCC2)c1`, the growth inhibition was -8.4% (inactive). In the case of `Cc1ccc2nc(-c3ccc(N=Cc4ccccc4O)cc3)sc2c1`, the growth inhibition is reported as 12.9% (inactive). In the case of `CCCCCCCCCCCCCC/C=C\C(CC(=O)O)C(=O)O` (centres undefined), the growth inhibition is reported as -15.5% (inactive). In the case of `OCCc1ccc(Cl)cc1`, the growth inhibition is reported as 8.15% (inactive). With `CCOC(C=O)OCC` the growth inhibition was 6% (inactive). In the case of `Cc1ccc2nc(N)nnc2c1`, the growth inhibition is reported as -34.1% (inactive). In the case of `O=[n+]1ccn([O-])c2ccccc21`, the growth inhibition is reported as 8.45% (inactive).

Experiment: NCI Yeast Anticancer Drug Screen. Data for the sgs1 mgt1 strain (AID 161);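 also: 0% = growth of cultures given vehicle only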
Conditions: S. cerevisiae sgs1 mgt1 strain, at 50.0 µM, hits give high values
How it was run: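 Genetically altered yeast, compound exposure, growth inhibition relative to vehicle.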
With `COc1ccc2c(ccc[n+]2C)c1` the growth inhibition was 3.65% (inactive). With `NC(=O)c1cc2c3ccccc3ccn2c1-c1ccccc1` the growth inhibition was 46.7% (inactive). With `O=C(CC(CC(=O)c1ccccc1)c1ccccn1)c1ccccc1` the growth inhibition was -28.1% (inactive). For `Cn1c(=O)[nH]c2ccccc2c1=O`, the growth inhibition was -2.1% (inactive). For `C=COC(=O)C(C)(C)C`, the growth inhibition was 14.9% (inactive). With `CN1CCN(C(=S)S)CC1` the growth inhibition was 4.75% (inactive). For `CC(=O)c1cccs1`, the growth inhibition was 15.1% (inactive). For `C/C(=N\Nc1ccc([N+](=O)[O-])cc1[N+](=O)[O-])c1ccc(Br)cc1`, the growth inhibition was 2.35% (inactive). For `CCC12OC(COc3ccccc3)CN1CCN2c1ccccc1` (centres undefined), the growth inhibition was -10.7% (inactive). With `CC1(C)OC(=O)CC1=O` the growth inhibition was 0.55% (inactive). For `CCOC(=O)c1ccc(NC(=O)Nc2nccs2)cc1`, the growth inhibition was 29.4% (inactive). With `NC(=O)N1CCOCC1` the growth inhibition was -12.9% (inactive). For `C[n+]1c(/C=C\C=C\N2CCCCC2)sc2ccccc21`, the growth inhibition was 34.4% (inactive). In the case of `NC(CCl)=NCC12CC3CC(CC(C3)C1)C2`, the growth inhibition is reported as 48.8% (inactive). With `C=C(OC(C)=O)c1ccccc1` the growth inhibition was 5.8% (inactive). With `CCC(=O)C1C(=O)c2ccccc2C1=O` the growth inhibition was -17.5% (inactive). In the case of `COc1ccc(/C=N/NC(=O)COCC(=O)N/N=C/c2ccc(OC)cc2)cc1`, the growth inhibition is reported as -15.4% (inactive). With `CC(c1ccccc1)N(C)C` (centres undefined) the growth inhibition was 0.4% (inactive). In the case of `NC(=S)c1c(N)n(C2OC(CO)C(O)C2O)c2ncnc(N)c12` (centres undefined), the growth inhibition is reported as 7.1% (inactive). For `C1CCc2onc(-c3noc4c3CCCCC4)c2CC1`, the growth inhibition was -19.1% (inactive). In the case of `COC(=O)c1ccccc1C(=O)c1c(C)cc(C)cc1C`, the growth inhibition is reported as 34.1% (inactive). For `CN1C(=O)NC(c2ccc(Cl)cc2)(c2ccc(Cl)cc2)C1=O`, the growth inhibition was -23% (inactive). In the case of `CCCOCc1cn[nH]n1`, the growth inhibition is reported as 8.3% (inactive). With `NS(=O)(=O)c1cc(=O)[nH]c(=O)[nH]1` the growth inhibition was -0.5% (inactive). With `O=C(O)C1CSC(c2ccccc2)N1` (centres undefined) the growth inhibition was -4.35% (inactive). With `C=CCC(OC(C)=O)c1ccc(OC)c(OC)c1` (centres undefined) the growth inhibition was 14.7% (inactive). In the case of `COc1cc(N)c2ncccc2c1Cl`, the growth inhibition is reported as 24.4% (inactive). For `CC(=O)Oc1c(Cl)cccc1-c1ccccc1`, the growth inhibition was 28.1% (inactive). With `CC(C)C(C)(C)C(=O)C(C)(C)C(C)(C)C` the growth inhibition was -9.7% (inactive). In the case of `c1ccc2c(NCCCN3CCN(CCCNc4c5ccccc5nc5ccccc45)CC3)c3ccccc3nc2c1`, the growth inhibition is reported as 11.1% (inactive). In the case of `O=S(=O)(O)c1ccc(O)c(C2CCCCC2)c1`, the growth inhibition is reported as -21.1% (inactive). For `Cc1ccc2nc(-c3ccc(N=Cc4ccccc4O)cc3)sc2c1`, the growth inhibition was 6.5% (inactive). With `CCCCCCCCCCCCCC/C=C\C(CC(=O)O)C(=O)O` (centres undefined) the growth inhibition was 6.1% (inactive). For `OCCc1ccc(Cl)cc1`, the growth inhibition was 9.7% (inactive). In the case of `CCOC(C=O)OCC`, the growth inhibition is reported as 4.35% (inactive). For `Cc1ccc2nc(N)nnc2c1`, the growth inhibition was 3.9% (inactive). With `O=[n+]1ccn([O-])c2ccccc21` the growth inhibition was 9.05% (inactive).
